The whole screen tested about 320,000 compounds, of which about 22,000 (6.9%) were called active. About 27% were inconclusive and are not listed. Calls come from the whole dose curve; as a rule, active = well fitted inhibition curve with a large enough effect; inconclusive = small, poorly fitted or top-dose-only effect, or another doubt; inactive = no such curve, though single readings can be large or run the other way. The list comes from a sample in which actives are over-represented; it also holds similar structures and randomly drawn compounds. Where a call stands in place of a potency, no number is given.
assay: Primary qHTS for delayed death inhibitors of the malarial parasite plastid, 96 hour incubation; details: P. falciparum luciferase reporter growth; series mostly up to 28.7 µM
How it was run: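 Two parasite generations (96 h, 37 C, 5% CO2) of compound exposure in infected erythrocytes (0.05% parasitemia, 2% hematocrit). Luciferase-reporter P. falciparum; decreased luminescence indicates inhibited growth, aimed at apicoplast-acting delayed death.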
Potency is the fitted concentration of half-maximal effect.

| SMILES | Potency |
| --- | --- |
| O=C(CN1C(=O)COc2ccc(Cl)cc21)Nc1ccc(N2CCOCC2)cc1 | inactive |
| O=C(Nc1ccncc1)c1ccccc1[N+](=O)[O-] | inactive |
| COc1ccc(-c2nc3cc([N+](=O)[O-])ccc3o2)cc1OC | inactive |
| CCOc1cc2[nH]c(=S)n(Cc3ccc(C(=O)N4CCN(C)CC4)cc3)c(=O)c2cc1OCC | inactive |
| Cc1ccc(C)c(C(=O)COC(=O)Cn2[nH]c(=O)c3ccccc3c2=O)c1 | inactive |
| COc1ccc(-c2[nH]ncc2CN(C)Cc2c(C)n[nH]c2C)c(OC)c1 | inactive |
| CN(C)CCN(C(=O)C1=COCCO1)c1nc2ccc(Cl)cc2s1 | inactive |
| CCOC(=O)C1CCN(C(=O)COC(=O)C2CCN(S(=O)(=O)c3ccc4c(c3)OCCO4)CC2)CC1 | inactive |
| CN1C(=O)[C@H]2[C@@H](C3CC3)N3C(=O)CN(Cc4ccccc4)C(=O)[C@@]3(C)[C@H]2C1=O | inactive |
| CCN(CC(=O)Nc1cccc(S(N)(=O)=O)c1)Cc1nc2ccccc2c(=O)[nH]1 | inactive |
| Cc1ccc2c(c1)N(CC(=O)NCC1CCCO1)C(=O)CO2 (stereo unspecified) | 7.38 µM (active) |
| CC(C)(C)c1ccc(S(=O)(=O)N2CCN(C(=O)c3ccc4c(c3)C(=O)N(Cc3ccncc3)C4=O)CC2)cc1 | inactive |
| Cc1ccc(S(=O)(=O)NNC(=S)NC(C)(C)C)cc1 | inactive |
| Cc1cc(C)cc(NC(=S)NC2CC3CCCC(C2)N3Cc2cccs2)c1 (stereo unspecified) | 2.33 µM (active) |
| COc1cc(C(c2c(NC(=O)c3ccco3)sc(C)c2C)N2CCOCC2)cc(OC)c1OC (stereo unspecified) | 3.7 µM (active) |
| c1cnc(N2CCN(c3ccc4ccccc4n3)CC2)nc1 | inactive |
| CCOc1ccc(CCNC(=O)COC(=O)CCS(=O)(=O)c2ccc(C)cc2)cc1OCC | inactive |
| Cc1ccc(C2SCC(=O)N2c2ccccc2)cc1 (stereo unspecified) | inactive |
| CC(OC(=O)c1cc2ccccc2o1)C(=O)Nc1ccc(N2CCOCC2)cc1 (stereo unspecified) | inactive |
| CC(OC(=O)CNC(=O)c1cccc(F)c1)C(=O)NC1CCCCC1C (stereo unspecified) | inactive |
| Cc1cc(NC(=O)CCC(=O)N(CC(=O)NCC2CCCO2)c2ccccc2)no1 (stereo unspecified) | inactive |
| Cc1ccc(OCc2n[nH]c(=S)n2-c2ccccc2)cc1 | inactive |

| SMILES | Potency |
| --- | --- |
| Cc1nc(-c2ccc(F)cc2)c(CC(=O)N2CCN(S(=O)(=O)c3ccc(F)cc3)CC2)s1 | 13.1 µM (active) |
| O=C(NC1CCCC1)C1CCN(C(=O)Nc2cccc(Cl)c2)CC1 | inactive |
| CCO[C@@H]1OC(C(N)=O)=C[C@H](c2ccc(Br)cc2)[C@H]1CCCO | inactive |
| CCN(C(=O)CN1C(=O)/C(=C/c2ccc(F)cc2)SC1=S)C1CCS(=O)(=O)C1 (stereo unspecified) | 11.7 µM (active) |
| COc1ccc(NC(=O)c2cc(-c3cc(OC)c(OC)c(OC)c3)nc3ccccc23)c(OC)c1 | 2.62 µM (active) |
| Cc1ccc(CN(CC(=O)NC2CCCCC2)C(=O)c2csnn2)cc1 | inactive |
| COc1ccc(CNC(=O)c2cc(C(=O)C3CC3)c[nH]2)cc1 | inactive |
| CCCn1nc(C(=O)NNC(=O)CCOc2ccccc2OCC)c2ccccc2c1=O | inactive |
| COc1ccc(NC(=O)C2C3CCC(O3)C2C(=O)O)cc1OC (stereo unspecified) | inactive |
| CCCn1c(=O)c2c(C(F)(F)F)cc(-c3cccs3)nc2n(CCC)c1=O | inactive |
| COC(=O)c1ccc(NC(=O)CSc2nncn2-c2cccnc2)cc1 | inactive |
| CCOC(=O)c1oc2ccccc2c1NC(=O)c1cccs1 | inactive |
| Cc1ccc2c(c1)N(CC(=O)N1CCCC(C)C1)C(=O)CO2 (stereo unspecified) | inactive |
| COc1ccc(-c2noc(CNC(=O)C(C)Oc3ccccc3)n2)cc1 (stereo unspecified) | 13.1 µM (active) |
| Nc1c(Cl)cc(S(N)(=O)=O)cc1S(N)(=O)=O | inactive |
| CC1CCCCC12NC(=O)N(CC(=O)OCC(=O)NCc1ccc(F)cc1)C2=O (stereo unspecified) | inactive |
| CCCCn1c(SCc2ncc(-c3ccccc3)o2)nc2cc(S(N)(=O)=O)ccc21 | 14.7 µM (active) |
| CC(=O)OCC(COC(C)=O)OC(C)=O | inactive |
| CCN(CC(=O)Nc1ccc2c(c1)OCO2)S(=O)(=O)c1ccccc1 | inactive |
| O=[N+]([O-])c1ccc2oc(-c3cccc(O)c3)nc2c1 | inactive |
| O=[N+]([O-])c1ccccc1Nc1ccc(O)cc1 | inactive |
| CC(=O)c1ccc(NC(=O)c2cc(-c3cccs3)on2)cc1 | inactive |

| SMILES | Potency |
| --- | --- |
| N#CC1=C(N)N(c2ccccc2)C2=C(C(=O)CCC2)C1c1ccccc1 (stereo unspecified) | 2.08 µM (active) |
| O=C(CCNS(=O)(=O)c1ccccc1)NCCCc1ccccc1 | inactive |
| COc1cccc(C(=O)NNC(=O)/C=C/c2ccccc2)c1 | inactive |
| Cc1oc2c(c1C(=O)N1CCOCC1)C(=O)c1ccccc1C2=O | 0.828 µM (active) |
| Cc1ccc(-c2cn(S(=O)(=O)c3cccc([N+](=O)[O-])c3)nc2N)cc1 | 6.57 µM (active) |
| CN(C(=O)c1cccc([N+](=O)[O-])c1)c1ccccc1C(=O)NCc1ccccc1 | inactive |
| Cc1nc(-c2ccc(F)cc2)c(CC(=O)N(C)CC(=O)Nc2c(C)cccc2C)s1 | inactive |
| COc1cccc(-n2nc(C(=O)N3CCN(Cc4ccccc4)CC3)c3ccccc3c2=O)c1 | 5.22 µM (active) |
| CC(C)c1c(O)nc(SCCOc2ccc(Cl)cc2)[nH]c1=O | inactive |
| CCC(NC(=O)C1CCCC1)c1ccc(C)cc1 (stereo unspecified) | inactive |
| O=C(COC(=O)c1cccc(Cl)c1)Nc1ccc2[nH]c(=O)[nH]c2c1 | inactive |
| O=C(c1cc(COc2ccc(F)cc2F)on1)N1CCOCC1 | inactive |
| Cc1cccc(NC(=O)c2ccc3c(=O)n(CC4CCCO4)c(=S)[nH]c3c2)c1 (stereo unspecified) | inactive |
| CCO[C@H]1OC(C(=O)N2CCOCC2)=C[C@@H](c2ccc3c(c2)OCO3)[C@@H]1CCCO | inactive |
| Nc1c(C(=O)OCC(=O)Nc2ccc(OC(F)F)cc2)[nH]c(=O)[nH]c1=O | inactive |
| O=C(CC1(O)C(=O)N(CN2CCOCC2)c2ccccc21)c1ccccc1 (stereo unspecified) | inactive |
| O=C(Nc1ccccc1-c1ccccc1)c1ccccc1[N+](=O)[O-] | inactive |
| CCOC1CCCCC1NS(=O)(=O)c1ccc(Cl)cc1 (stereo unspecified) | 9.28 µM (active) |
| COc1cc(OC)c(OC)cc1CN1CCN(C(=O)c2cccc3ccccc23)CC1 | inactive |
| COc1ccc([N+](=O)[O-])cc1N(CC(=O)Nc1ccccc1C(=O)N1CCOCC1)S(C)(=O)=O | inactive |
| CCOC(=O)c1c(S(=O)(=O)Nc2cccc(Cl)c2)c(C)n(C)c1C | 10.4 µM (active) |
| Cn1c(C(=O)N2CCCC(C(=O)NCc3ccccc3)C2)cc2sccc21 (stereo unspecified) | inactive |

Source: PubChem BioAssay AID504834 (National Center for Advancing Translational Sciences (NCATS), 2011)
